Measured values from PubChem BioAssay (EPA / NIEHS).
“And” between values parts separate entries of the source, which are not always exact repeats. Equal values may be shown once. The source holds several records for some structures; these can differ, active in one and inactive in another. The source made the active and inactive calls. How the source made its calls: active means hit-call score of the fitted dose curve at least 0.9, where 1 is the maximum; inactive means score below 0.9.

Columns and labels:
[1] = ATG_M_61_CIS: Attagene CIS-FACTORIAL HepG2 Assay for M61 Transcription Factor (Internal Marker) (AID 2282937); conditions: HepG2 Attagene CIS-FACTORIAL M61 internal marker reporter; actives raise or lower the signal
Procedure, shortened: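 Using transiently transfected HepG2 liver cells, reporter transcript levels were assessed 24 h post-dosing by RT-PCR and capillary electrophoresis. Changes in either direction were fitted relative to DMSO controls.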

[2] = ATG_EGR_CIS: Attagene CIS-FACTORIAL HepG2 Assay for human Early Growth Response 1 (EGR1) (AID 2282938); conditions: HepG2 Attagene CIS-FACTORIAL EGR reporter mRNA; actives raise or lower the signal
Procedure, shortened: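 Fluorescent capillary-electrophoresis signal of reporter cDNA fragments serves as read-out. HepG2 cells bear transiently transfected cis-promoter reporter units and are exposed 24 h; gain- or loss-of-signal is fitted against DMSO.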

[3] = ATG_M_19_CIS: Attagene CIS-FACTORIAL HepG2 Assay for M19 Transcription Factor (Internal Marker) (AID 2282939); conditions: HepG2 Attagene CIS-FACTORIAL M19 internal marker reporter; actives raise or lower the signal
Procedure, shortened: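 Background-control endpoint from a multiplexed HepG2 reporter panel. Cells carrying cis-regulated reporter constructs are treated 24 h, then reporter transcripts are amplified, fluorescently labelled and sized by capillary electrophoresis. DMSO defines baseline.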

[4] = ATG_Ets_CIS: Attagene CIS-FACTORIAL HepG2 Assay for human Erythroblast Transformation Specific (ETS) (AID 2282941); conditions: HepG2 ETS cis-reporter transcription, actives raise or lower the signal
Procedure, shortened: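 Cis-regulated reporter mRNA induction in HepG2 (transient transfection), 24 h exposure, RT-PCR plus capillary electrophoresis detection; DMSO serves as negative control and baseline.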

[5] = molecular target: Hepatocyte nuclear factor 3-beta (Homo sapiens) (UniProt Q9Y261); assay: ATG_FoxA2_CIS: Attagene CIS-FACTORIAL HepG2 Assay for human Forkhead box A2 (FOXA2) (AID 2282942); conditions: HepG2 cis-reporter transcription factor activity, 24 h; actives raise or lower the signal
Sequence of Hepatocyte nuclear factor 3-beta (Homo sapiens) (Q9Y261 whole entry, looked up, the tested form may be a part): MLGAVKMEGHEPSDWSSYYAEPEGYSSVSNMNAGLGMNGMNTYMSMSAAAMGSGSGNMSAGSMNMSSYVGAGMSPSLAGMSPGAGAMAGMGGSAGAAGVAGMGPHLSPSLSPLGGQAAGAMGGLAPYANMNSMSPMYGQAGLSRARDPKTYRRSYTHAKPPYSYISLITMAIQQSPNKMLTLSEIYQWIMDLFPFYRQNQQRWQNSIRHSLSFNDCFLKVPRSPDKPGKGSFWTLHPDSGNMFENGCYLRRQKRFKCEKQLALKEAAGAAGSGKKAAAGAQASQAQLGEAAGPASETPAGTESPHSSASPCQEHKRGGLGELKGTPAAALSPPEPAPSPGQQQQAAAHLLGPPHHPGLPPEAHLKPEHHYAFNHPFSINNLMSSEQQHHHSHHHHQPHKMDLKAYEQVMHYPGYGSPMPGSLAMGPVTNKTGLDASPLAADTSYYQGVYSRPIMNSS
Procedure, shortened: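 Fluorescence signal of reporter cDNA fragments, separated by capillary electrophoresis, reflects endogenous transcription factor activity in transfected HepG2 after 24 h. Both increases and decreases fitted against DMSO.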

[6] = ATG_GATA_CIS: Attagene CIS-FACTORIAL HepG2 Assay for human GATA Binding Protein (AID 2282944); conditions: HepG2 GATA cis-element reporter, Attagene multiplex mRNA; actives raise or lower the signal
Procedure, shortened: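 Endogenous transcription factor activity was captured through cis-promoter-driven reporters in transfected HepG2 cells. After 24 h exposure, reporter transcripts were quantified by RT-PCR with fluorescent capillary electrophoresis, and responses fitted both directions against DMSO.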

[7] = ATG_ISRE_CIS: Attagene CIS-FACTORIAL HepG2 Assay for human Interferon Regulatory Factor 1 (IRF1) binding to an Interferon-Stimulated Response Element (ISRE) (AID 2282948); conditions: HepG2 ISRE cis-reporter (Attagene), mRNA transcription readout; actives raise or lower the signal
Procedure, shortened: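 Multiplexed mRNA reporter readout in human liver HepG2 cells: cis-element-driven reporters transfected, compound added for 24 h, transcripts amplified, fluorescently labelled and sized by capillary electrophoresis; curve fitting bidirectional against DMSO.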

[8] = ATG_M_32_CIS: Attagene CIS-FACTORIAL HepG2 Assay for M32 Transcription Factor (Internal Marker) (AID 2282949); conditions: HepG2 Attagene cis-factorial M32 reporter, mRNA; actives raise or lower the signal;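 further: background control marker of the multiplexed CIS panel rather than a real target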
Procedure, shortened: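 HepG2 human liver cells transiently transfected with cis-promoter-driven multiple reporter transcription units, dosed 24 h. Reporter mRNA quantified by RT-PCR, FAM-labelled primer extension, HpaI digest and capillary electrophoresis; bidirectional fit versus DMSO baseline.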

[9] = ATG_M_06_CIS: Attagene CIS-FACTORIAL HepG2 Assay for M06 Transcription Factor (Internal Marker) (AID 2282950); conditions: HepG2 Attagene CIS-FACTORIAL M06 internal marker reporter; actives raise or lower the signal
Procedure, shortened: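 Steps: transfect HepG2 with multiplexed cis-element reporter constructs; dose chemical 24 h; extract RNA with DNase treatment; reverse-transcribe, PCR-amplify, 6-FAM label, HpaI digest; separate fragments by capillary electrophoresis. Activity fitted both directions versus DMSO.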

[10] = molecular target: Hypoxia-inducible factor 1-alpha (Homo sapiens) (UniProt Q16665); assay: ATG_HIF1a_CIS: Attagene CIS-FACTORIAL HepG2 Assay for human Hypoxia Inducible Factor 1 (HIF1A) (AID 2282951); conditions: HepG2 Attagene cis-factorial HIF1a reporter transcription; actives raise or lower the signal
Sequence of Hypoxia-inducible factor 1-alpha (Homo sapiens) (Q16665 whole entry, looked up): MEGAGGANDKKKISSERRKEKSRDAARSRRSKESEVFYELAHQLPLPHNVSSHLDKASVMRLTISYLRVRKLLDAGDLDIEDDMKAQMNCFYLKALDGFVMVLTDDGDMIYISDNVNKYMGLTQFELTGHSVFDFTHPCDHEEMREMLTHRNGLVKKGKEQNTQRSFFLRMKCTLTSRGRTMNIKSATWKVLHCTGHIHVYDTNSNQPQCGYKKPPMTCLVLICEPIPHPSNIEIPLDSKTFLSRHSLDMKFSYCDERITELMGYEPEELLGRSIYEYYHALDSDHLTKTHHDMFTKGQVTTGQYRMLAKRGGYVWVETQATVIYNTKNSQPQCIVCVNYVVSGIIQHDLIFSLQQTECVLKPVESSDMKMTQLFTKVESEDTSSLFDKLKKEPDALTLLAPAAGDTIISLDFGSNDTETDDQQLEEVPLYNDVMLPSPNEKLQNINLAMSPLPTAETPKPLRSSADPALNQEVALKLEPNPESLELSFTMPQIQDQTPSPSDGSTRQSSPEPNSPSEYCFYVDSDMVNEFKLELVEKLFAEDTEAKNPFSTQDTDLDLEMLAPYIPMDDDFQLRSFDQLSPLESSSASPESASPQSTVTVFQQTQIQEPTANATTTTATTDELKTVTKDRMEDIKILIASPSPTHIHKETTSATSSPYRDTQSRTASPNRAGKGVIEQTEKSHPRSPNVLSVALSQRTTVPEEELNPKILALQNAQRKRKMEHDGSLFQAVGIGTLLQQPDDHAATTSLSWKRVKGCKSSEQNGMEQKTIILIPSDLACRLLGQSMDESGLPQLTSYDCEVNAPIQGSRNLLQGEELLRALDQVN
Procedure, shortened: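 Endogenous-TF cis reporter readout, human HepG2 cells, 24 h incubation; mRNA detected via RT-PCR and capillary electrophoresis fluorescence; DMSO-normalised bidirectional fitting.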

[11] = molecular target: Hepatocyte nuclear factor 6 (Homo sapiens) (UniProt Q9UBC0); assay: ATG_HNF6_CIS: Attagene CIS-FACTORIAL HepG2 Assay for human Hepatocyte Nuclear Factor 6 (HNF6) (AID 2282952); conditions: HepG2 Attagene cis-factorial HNF6 reporter transcription; actives raise or lower the signal
Sequence of Hepatocyte nuclear factor 6 (Homo sapiens) (Q9UBC0 whole entry, looked up): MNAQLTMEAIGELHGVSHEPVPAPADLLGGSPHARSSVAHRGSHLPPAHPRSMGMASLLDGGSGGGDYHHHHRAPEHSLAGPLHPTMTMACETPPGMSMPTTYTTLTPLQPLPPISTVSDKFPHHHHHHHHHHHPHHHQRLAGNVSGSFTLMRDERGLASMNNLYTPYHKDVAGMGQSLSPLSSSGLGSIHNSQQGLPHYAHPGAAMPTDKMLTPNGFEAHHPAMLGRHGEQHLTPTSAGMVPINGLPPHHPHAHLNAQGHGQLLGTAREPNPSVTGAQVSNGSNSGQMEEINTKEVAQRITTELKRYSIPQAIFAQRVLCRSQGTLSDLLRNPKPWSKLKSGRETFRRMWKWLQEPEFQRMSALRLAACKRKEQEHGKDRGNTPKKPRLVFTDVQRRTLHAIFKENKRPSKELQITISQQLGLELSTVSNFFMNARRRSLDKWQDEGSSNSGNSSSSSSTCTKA
Procedure, shortened: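 Endogenous factor activity read in transiently transfected HepG2 via promoter-regulated reporter transcripts. RNA harvested 24 h post-dosing, reverse-transcribed, PCR-amplified, FAM-labelled, HpaI-digested and resolved by capillary electrophoresis; fitted in both directions against DMSO.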

[12] = molecular target: Heat shock factor protein 1 (Homo sapiens) (UniProt Q00613); assay: ATG_HSE_CIS: Attagene CIS-FACTORIAL HepG2 Assay for human Heat Shock Transcription Factor 1 (HSE) (AID 2282953); conditions: HepG2 HSE cis-reporter, Attagene RNA transcription; actives raise or lower the signal
Sequence of Heat shock factor protein 1 (Homo sapiens) (Q00613 whole entry, looked up, the tested form may be a part): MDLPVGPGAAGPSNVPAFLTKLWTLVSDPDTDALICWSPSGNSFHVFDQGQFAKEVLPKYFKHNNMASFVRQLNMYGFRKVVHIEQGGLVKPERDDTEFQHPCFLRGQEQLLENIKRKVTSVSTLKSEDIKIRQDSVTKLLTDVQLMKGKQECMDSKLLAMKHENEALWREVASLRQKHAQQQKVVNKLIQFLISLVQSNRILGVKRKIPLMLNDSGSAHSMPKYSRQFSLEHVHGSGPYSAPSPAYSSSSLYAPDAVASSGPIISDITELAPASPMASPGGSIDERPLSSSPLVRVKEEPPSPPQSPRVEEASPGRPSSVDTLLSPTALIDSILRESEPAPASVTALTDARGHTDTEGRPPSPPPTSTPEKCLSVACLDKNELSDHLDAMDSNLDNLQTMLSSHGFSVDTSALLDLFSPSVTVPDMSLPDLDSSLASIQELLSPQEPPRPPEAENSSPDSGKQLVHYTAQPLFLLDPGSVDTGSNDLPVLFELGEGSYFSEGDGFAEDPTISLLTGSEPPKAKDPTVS
Procedure, shortened: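 Cells were transfected with cis-element-driven reporter constructs, dosed for 24 h, then total RNA was reverse-transcribed and reporter cDNA amplified, FAM-labelled and digested with HpaI. Fragments were resolved by capillary electrophoresis; gain or loss was fitted against DMSO.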

[13] = ATG_MRE_CIS: Attagene CIS-FACTORIAL HepG2 Assay for human Metal Responsive Element (MRE) (AID 2282954); conditions: HepG2 MRE cis-reporter transcription, Attagene multiplex; actives raise or lower the signal
Procedure, shortened: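 Cells were transfected with cis-promoter reporter transcription units, then dosed for 24 h. RNA was reverse-transcribed, amplified, fluorescently labelled and resolved by capillary electrophoresis, and activity was fitted in both directions relative to DMSO.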

[14] = ATG_PBREM_CIS: Attagene CIS-FACTORIAL HepG2 Assay for human Phenobarbital-responsive Enhancer Module (PBREM) (AID 2282955); conditions: HepG2 PBREM cis-reporter, Attagene multiplexed transcription; actives raise or lower the signal
Procedure, shortened: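 Readout: reporter mRNA, fluorescent RT-PCR fragments separated by capillary electrophoresis. System: HepG2 transiently transfected with cis-regulated reporter units. Exposure: 24 h. Analysis: bidirectional, DMSO baseline.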

[15] = molecular target: Paired box protein Pax-6 (Homo sapiens) (UniProt P26367); assay: ATG_Pax6_CIS: Attagene CIS-FACTORIAL HepG2 Assay for human Paired Box 6 (PAX6) (AID 2282956); conditions: HepG2 CIS-FACTORIAL PAX6 reporter transcription, RNA readout; actives raise or lower the signal
Sequence of Paired box protein Pax-6 (Homo sapiens) (P26367 whole entry, looked up): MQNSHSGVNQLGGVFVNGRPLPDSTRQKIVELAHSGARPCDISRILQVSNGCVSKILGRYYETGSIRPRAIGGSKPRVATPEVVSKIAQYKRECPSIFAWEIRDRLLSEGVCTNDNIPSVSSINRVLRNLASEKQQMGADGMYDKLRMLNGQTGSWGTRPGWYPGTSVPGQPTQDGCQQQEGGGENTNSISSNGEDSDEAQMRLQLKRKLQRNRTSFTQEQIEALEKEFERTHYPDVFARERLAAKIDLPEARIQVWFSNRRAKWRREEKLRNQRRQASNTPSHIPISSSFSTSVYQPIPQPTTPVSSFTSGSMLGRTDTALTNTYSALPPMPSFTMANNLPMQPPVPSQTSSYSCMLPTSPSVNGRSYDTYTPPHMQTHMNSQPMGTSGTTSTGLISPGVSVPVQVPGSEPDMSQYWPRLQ
Procedure, shortened: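 Fluorescent RT-PCR products separated by capillary electrophoresis report PAX6-linked promoter mRNA in HepG2 cells 24 h post-dose. Curves fitted bidirectionally, DMSO as negative control.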

[16] = ATG_ERE_CIS: Attagene CIS-FACTORIAL HepG2 Assay for Estrogen Response Element (ERE) (AID 2282940); conditions: HepG2 ERE cis-reporter, Attagene RNA transcript; actives raise or lower the signal
Procedure, shortened: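 Cells used were human hepatoma HepG2, transfected with multiple reporter transcription units under cis-regulatory promoters. Reporter mRNA, read 24 h post-dosing via fluorescent RT-PCR products on capillary electrophoresis, was fitted bidirectionally relative to DMSO.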

[17] = molecular target: Bile acid receptor (Homo sapiens) (UniProt Q96RI1); assay: ATG_IR1_CIS: Attagene CIS-FACTORIAL HepG2 Assay for human Nuclear Receptor Subfamily 1 Group H Member 4 (NR1H4), IR1 submotif (AID 2282946); conditions: IR1 reporter transcription, actives raise or lower the signal
Sequence of Bile acid receptor (Homo sapiens) (Q96RI1 whole entry, looked up): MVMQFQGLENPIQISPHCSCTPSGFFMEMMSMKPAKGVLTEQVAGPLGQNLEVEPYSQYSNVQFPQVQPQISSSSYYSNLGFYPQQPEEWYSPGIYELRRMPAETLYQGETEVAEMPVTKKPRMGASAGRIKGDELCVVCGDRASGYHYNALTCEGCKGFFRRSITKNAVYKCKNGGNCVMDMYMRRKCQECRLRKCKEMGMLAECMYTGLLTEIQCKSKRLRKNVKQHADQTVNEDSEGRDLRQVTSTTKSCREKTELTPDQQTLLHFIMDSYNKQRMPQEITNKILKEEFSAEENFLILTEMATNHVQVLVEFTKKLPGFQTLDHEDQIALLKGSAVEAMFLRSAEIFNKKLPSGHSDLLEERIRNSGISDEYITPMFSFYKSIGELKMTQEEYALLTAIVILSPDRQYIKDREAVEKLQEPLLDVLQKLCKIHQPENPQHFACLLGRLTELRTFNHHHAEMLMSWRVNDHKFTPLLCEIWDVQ
Procedure, shortened: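 Readout: reporter transcript levels by RT-PCR with fluorescent capillary electrophoresis, from HepG2 cells transiently transfected with multiplexed cis-regulated reporters and dosed 24 h. Gain- or loss-of-signal fitted versus DMSO negative control.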

[18] = ATG_GRE_CIS: Attagene CIS-FACTORIAL HepG2 Assay for human Glucocorticoid Response Elements (GRE) (AID 2282947); conditions: HepG2 GRE cis-reporter, Attagene multiplex mRNA; actives raise or lower the signal
Procedure, shortened: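 Cells (HepG2) bearing transfected cis-promoter reporter transcription units were treated with chemical for 24 hours. Reporter mRNA was measured via RT-PCR with capillary electrophoresis, and activity was fitted in both directions relative to DMSO.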

[19] = ATG_FoxO_CIS: Attagene CIS-FACTORIAL HepG2 Assay for human Forkhead box O (FoxO) (AID 2282943); conditions: HepG2 Attagene cis-reporter, FoxO element, mRNA; actives raise or lower the signal
Procedure, shortened: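 24 h chemical exposure, HepG2 with transient cis-MRTU transfection. RNA extraction, oligo(dT) RT, reporter-specific PCR, primer-extension labelling, HpaI digestion, CE fragment analysis; bidirectional fit, DMSO baseline.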

[20] = ATG_GLI_CIS: Attagene CIS-FACTORIAL HepG2 Assay for human Zinc Finger Protein GLI1 (AID 2282945); conditions: HepG2, Attagene cis-factorial reporter mRNA, GLI element; actives raise or lower the signal
Procedure, shortened: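 HepG2 cells transiently transfected with cis-promoter multiplexed reporter units report endogenous transcription factor activity. After 24 h chemical exposure, reporter mRNA was quantified by RT-PCR, 6-FAM labelling, HpaI digestion and capillary electrophoresis, with bidirectional fitting against DMSO.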

Measured: AC50

CC(C)(c1ccc(O)cc1)c1ccc(O)cc1
active: [2] 100 µM [middle of 6 runs] | [4] 101 µM and 33.7 µM | [5] 58.2 µM | [7] 142 µM [middle of 5 runs] | [10] 179 µM | [11] 45.7 µM | [12] 153 µM [middle of 6 runs] | [15] 105 µM [middle of 4 runs]
inactive: [1] | [2] | [3] | [4] | [5] | [6] | [7] | [8] | [9] | [10] | [11] | [12] | [13] | [14] | [15]

CCC(O)=C1C(=O)CC(C(=O)O)CC1=O (stereo unspecified)
inactive: [1] | [2] | [3] | [16] | [4] | [5] | [6] | [17] | [18] | [7] | [8] | [9] | [10] | [11] | [12] | [13] | [14] | [15]

CC(=O)[C@H]1CC[C@H]2[C@@H]3CCC4=CC(=O)CC[C@]4(C)[C@H]3CC[C@]12C
active: [2] 22.6 µM and 50.7 µM and 26.7 µM | [16] 1.27 µM [middle of 4 runs] | [19] 154 µM | [6] 152 µM | [7] 46.4 µM | [11] 182 µM | [12] 60 µM and 149 µM | [15] 24.6 µM
inactive: [1] | [2] | [3] | [4] | [5] | [19] | [6] | [7] | [8] | [9] | [11] | [12] | [15]

CCOC(=O)NCCOc1ccc(Oc2ccccc2)cc1
active: [2] 50 µM | [16] 12.6 µM | [17] 88.9 µM | [10] 86 µM | [12] 78.1 µM | [13] 66.2 µM | [14] 50 µM
inactive: [1] | [3] | [4] | [5] | [19] | [6] | [20] | [7] | [8] | [9] | [11] | [15]

COC(=O)c1c(Cl)nn(C)c1S(=O)(=O)NC(=O)Nc1nc(OC)cc(OC)n1
inactive: [1] | [2] | [3] | [16] | [5] | [19] | [6] | [17] | [18] | [7] | [8] | [9] | [10] | [11] | [12] | [13] | [14] | [15]

CCCN(CCC)c1c([N+](=O)[O-])cc(C(F)(F)F)c(N)c1[N+](=O)[O-]
active: [10] 13 µM | [11] 50 µM | [12] 81 µM | [13] 32.5 µM | [14] 29.7 µM
inactive: [1] | [2] | [3] | [16] | [5] | [6] | [17] | [18] | [7] | [8] | [9] | [15]
